USP10 block: blocks human USP10 ubiquitin-rhodamine cleavage | Q14694 | purified USP10, Ub-rhodamine fluorescence, 60 min | inhibition, % at 20 µM | 1.1% of 47,000 active | AID 1645856
USP30 block: human USP30 deubiquitinase inhibition; Q70CQ3; purified USP30, Ub-rhodamine cleavage fluorescence; inhibition, % at 25 µM; 5.3% of 47,000 active
Target sequence (Q70CQ3 whole entry, looked up): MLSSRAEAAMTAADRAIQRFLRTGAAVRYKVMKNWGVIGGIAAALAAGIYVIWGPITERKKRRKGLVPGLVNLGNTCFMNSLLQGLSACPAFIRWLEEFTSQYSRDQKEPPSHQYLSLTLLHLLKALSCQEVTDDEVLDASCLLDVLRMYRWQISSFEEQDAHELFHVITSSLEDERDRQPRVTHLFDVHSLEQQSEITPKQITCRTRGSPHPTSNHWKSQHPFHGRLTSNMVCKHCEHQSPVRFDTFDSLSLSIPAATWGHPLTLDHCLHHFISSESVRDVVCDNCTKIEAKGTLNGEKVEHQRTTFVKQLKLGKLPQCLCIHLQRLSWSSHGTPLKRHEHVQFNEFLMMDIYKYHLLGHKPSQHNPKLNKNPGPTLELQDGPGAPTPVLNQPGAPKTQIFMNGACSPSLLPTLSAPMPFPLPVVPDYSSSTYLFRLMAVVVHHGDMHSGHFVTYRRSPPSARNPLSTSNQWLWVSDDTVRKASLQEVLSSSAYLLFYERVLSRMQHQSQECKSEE
USP17 block: blocks human USP17 ubiquitin-rhodamine cleavage; AID 1645855; inhibition, % at 50 µM; 6.5% of 47,000 active; purified USP17, Ub-rhodamine cleavage fluorescence, 3 h
USP8 inh: inhibitors of human USP8 deubiquitinase | purified USP8, Ub-rhodamine cleavage fluorescence, 30 min | 4.2% of 47,000 active | P40818 | inhibition, % at 20 µM
USP28 inh: inhibitors of human USP28 deubiquitinase; Q96RU2; purified USP28, Ub-rhodamine cleavage fluorescence, 30 min; inhibition, % at 25 µM; 3% of 47,000 active; AID 1645857
* marks the source's active call; other numbers are inactive results; i = inactive; . = no result shown. The list is not random: actives were taken first. Their share in the collection is about 14%. Rule as the data show it: active = inhibition above about 30%; inactive = the rest.

SMILES	USP10 block	USP30 block	USP17 block	USP8 inh	USP28 inh
CCc1ccc(NC(=O)c2nnn(-c3cccc(C)c3)c2C)cc1	5	-15	1	-2	41*
O=c1c2c(ccn1Cc1nc(C3CC3)no1)ccn2Cc1cccnc1	1	10	8	29	31*
COc1ccc(OC)c2c(C)cc(N3CCN(S(=O)(=O)c4ccc5c(c4)CCCN5S(C)(=O)=O)CC3)nc12	8	38*	98*	22	44*
Cc1ccccc1Cn1ccc(NC(=O)c2noc(C)c2[N+](=O)[O-])n1	1	8	-9	-81	75*
COc1ccc(CN2C(=O)CCSc3ccc(Cl)cc32)cc1	5	7	10	4	16
O=C1NC2(CCN(S(=O)(=O)c3ccc(F)cc3F)CC2)Nc2ccccc21	-2	22	0	8	12
CCc1ccccc1NC(=O)N1CCC2(C1)Nc1cccnc1NC2=NC(C)(C)C (centres undefined)	-10	-251	-55	-16	-77
COc1ccc2sc(NC(=O)NC(=O)c3c(Cl)cccc3Cl)nc2c1	11	3	8	-11	-4
COc1ccc(NC(=O)CSc2ccc(-c3cccnc3)nn2)cc1OC	-2	-7	-2	-17	-16
COc1ccc2[nH]c3c(c2c1)CCN1C(=O)N(c2ccccc2C(=O)NCCc2ccc(OC)c(OC)c2)C(=O)[C@]31C	0	-19	11	1	-20
O=C(Nc1cc(=O)[nH]c2nc(Cc3ccccc3)nn12)c1ccco1	-3	-242	-125	48*	-70
O=C(CCCc1ccccc1)Nc1nnc(C2CC(=O)N(c3ccc(Cl)cc3)C2)s1 (centres undefined)	4	8	1	0	3
O=C(Nc1cccc(S(=O)(=O)N2CCCC2)c1)c1ccc2c(=O)n3c(nc2c1)CCCCC3	9	27	20	2	62*
N#Cc1ccccc1NC(=O)c1cc(C2CC2)on1	2	12	11	11	12
CCOc1ccc(-c2nc(SCC(=O)Nc3cccc(C)c3)n3[nH]c(=O)cc3n2)cc1	53*	15	40*	42*	18
COc1ccc(NC(=O)c2oc(=O)c3ccccc3c2-c2ccccc2)cc1Cl	8	0	6	18	1
CCOC(=O)c1csc(NC(=O)c2cc(-c3ccccc3)nc3ccccc23)n1	7	7	8	23	6
Cc1cnc(C(=O)N2CCCC(c3ncc(Cc4ccccc4)o3)C2)cn1 (centres undefined)	1	.	0	-6	.
CCN(Cc1ccccc1)c1nc2ccccc2nc1NS(=O)(=O)c1cc([N+](=O)[O-])ccc1C	13	29	34*	19	20
CC(OC(=O)c1ccc2c(c1)OCO2)C(=O)NCC1CCCCC1 (centres undefined)	2	54*	54*	24	27
Cc1noc(-c2cc(=O)n(CC(=O)Nc3ccccc3)c3ccccc23)n1	9	.	42*	0	.
CC(C)c1ccc(C(C(=O)NC2CCCCC2)N(C(=O)c2cnccn2)c2ccc3c(c2)OCO3)cc1 (centres undefined)	-2	12	9	0	5
O=C(Nc1ccc(N2CCOCC2)cc1)C(Cc1ccccc1)NS(=O)(=O)c1ccc2c(c1)OCCO2 (centres undefined)	17	-10	-7	-12	37*
COc1ccc(OCc2nc(-c3cc(C)nc4ccccc34)no2)cc1	-6	2	14	2	10
CSc1nnc(-c2csc(-c3cccc(C(F)(F)F)c3)n2)n1C	-4	94*	68*	13	78*
SMILES	USP10 block	USP30 block	USP17 block	USP8 inh	USP28 inh
Cc1c(Cl)cccc1NC(=O)c1ccc(N2CCCC2)nn1	-4	61*	56*	-17	25
CCCCc1nc2sc3c(SCC(=O)Nc4cccc(C)c4)ncnc3c2c2c1CCC2	-2	-12	64*	-1	4
COc1cc2c(c(OC)c1OC)-c1ccc(N3CCN(c4ccccc4)CC3)c(=O)cc1[C@@H](NC(C)=O)CC2	-5	-42	-34	-59	-11
CC1(C)c2[nH]c3ccccc3c2C[C@@H]2C(=O)N(C3CCCC3)CC(=O)N21	0	4	-1	2	-1
Cc1ncc(-c2ccc3c(c2)OCO3)c(-c2nccs2)n1	-7	i	-155	-23	-94
COc1ccc(-c2cc3ncnc(NC(C)c4ccco4)c3s2)cc1 (centres undefined)	-7	-21	58*	15	21
CCOc1ccc(CCNC(=O)c2ccc3c(c2)N(CC)C(=O)c2ccccc2S3)cc1OCC	7	-2	0	9	60*
